# Experimental data from PubChem BioAssay (EPA / NIEHS).
# Calls of active or inactive are those of the source. How the source made its calls: active means hit-call score of the fitted dose curve at least 0.9, where 1 is the maximum; inactive means score below 0.9.
# Read-out: Transforming Growth Factor (TGFB1), TGFB1 (gene 7040)
# Assay: LTEA_HepaRG_TGFB1: Life Technologies and Expression Analysis (LTEA) Assay for Transforming Growth Factor (TGFB1) Transporter using HepaRG (AID 2283533)
# Details: mRNA level, 48 h; actives raise or lower the signal
# Procedure: LTEA_HepaRG is a cell based, multiplexed-readout assay that uses HepaRG, a human liver cell line, with measurements taken at 48 hours after chemical dosing on a 96-well plate.LTEA_HepaRG_TGFB1 is one of 102 assay component(s) measured in the LTEA HepaRG cell culture assay. It is a marker of Cell proliferation, survival, death.Data from the assay component LTEA_HepaRG_TGFB1 was analyzed into 1 endpoint. This assay endpoint, LTEA_HepaRG_TGFB1, was analyzed with bidirectional fitting relative to DMSO as the negative control and baseline of activity. Using a type of inducible reporter, measures of mRNA induction for gain or loss-of-signal activity can be used to understand regulation of transcription factor activity. To generalize the intended target to other relatable targets, this assay endpoint is annotated to the growth factor intended target family, where the subfamily is transforming growth factor beta.
# A total of 1060 chemcials from the ToxCast library were tested in eight-point concentration-response experiments. Cell culture and cytotoxicity assays were conducted at Thermo Fisher Scientific's Custom Services facility (Madison, WI). A single lot of human HepaRG cells (Thermo Fisher Scientific, Frederick, MD) was used for the cell culture experiments. 96-well format collagen type I coated plates of human HepaRG cells were prepared using established methods. Briefly, cryopreserved HepaRG cells were thawed, plated at a density of approximately 100,000 cells/well in HepaRG Thaw, Plate, and General Purpose media (HPRG770, Thermo Fisher Scientific), and incubated for 48 hours. 0.5% DMSO was selected as vehicle control to balance the requisite need of DMSO in HepaRG cultures to maintain differentiation (for example, baseline metabolism, proportions of hepatocytes vs. cholangiocytes), while enabling further hepatic receptor pathway activation (for example, PXR and CAR) in response to chemical exposure. 48 hours after plating, the culture medium was replaced with HepaRG Serum-Free Incudtion Media. Cells were exposed to each test chemical in duplicate and maintained in CO2 incubators for another 48 hours. Chemical plates were thawed to room temperature and 200x concentrations of treatment groups were prepared. 8-point conentration-reponse curves were made with the highest exposure at 100 uM, followed by half-log dilutions, all in 0.5% DMSO. Each test plate contained variouse controls, induction positive controls (1mM phenobarbital), cytotoxicity positive controls ([…] aflatoxin B1), vehicle controls (0.5% DMSO), and total lysis controls (0.5% DMSO). Cell morphology images were taken using an Essen IncuCyte FLR automated microscope, with six 96-well plates imaged in about 24 minutes. Images were captured and exported and JPEG files. Spent culture media was transfered to black-well plates for the LDH assay, and remaining media was sorted at -80 C for later use. Cells were treated with RLT buffer and frozen until shipped for gene expression analysis. Total RNA was isolated from the cell suspension in 75 uL of Buffer RLT (Qiagen, Germantown, MD 20874) by Quintiles/Expression Analysis (Durham, NC) using a custom isolation procedure. Total RNA from each plate well was transferred to a preamplification plate. Fluidigm's 96.96 Dynamic ArrayTM (Fluidigm, Amsterdam, the Netherlands) technology was used for gene expression analyses by quantitative reverse transcription polymerase chain reaction (qRT-PCR, performed by Quintiles/Expression Analysis, Durham, NC)89. Standard TaqManTM Assays (Applied Biosystems/ThermoFisher Scientific, Foster City, CA) were used to assess the expression of 93 genes selected based on their selectivity and sensitivity to important hepatic receptors known to be modulated by environmental chemicals; importance in human hepatocyte functionality; and hepatotoxicity. […]
Structure (SMILES),AC50,outcome
Cc1oc(-c2ccccc2)nc1CCOc1ccc(C[C@H](Nc2ccccc2C(=O)c2ccccc2)C(=O)O)cc1,31.3 µM (active),
CCCCCCCCCCCCN1CCCC1=O,,inactive
CC(C)CCCCCCOC(=O)CCCCC(=O)OCCCCCCC(C)C,,inactive
O=[N+]([O-])c1ccc(O)cc1,,inactive
CCCCCCCCOC(=O)CCCCCCCCC(=O)OCCCCCCCC,,inactive
O=C(O)c1ccccc1C(c1ccc(O)cc1)c1ccc(O)cc1,,inactive
CC#C[C@]1(O)CC[C@H]2[C@@H]3CCC4=CC(=O)CCC4=C3[C@@H](c3ccc(N(C)C)cc3)C[C@@]21C,3.49 µM (active),
C#C[C@]1(O)CC[C@H]2[C@@H]3CCC4=CC(=O)CC[C@@H]4[C@H]3CC[C@@]21C,,inactive
c1ccc2c(c1)Cc1ccccc1-2,,inactive
CCC(C)(C)C1CCC(O)CC1 (stereo not given),,inactive
NC(=O)N(O)[C@@H]1C=C[C@H](Oc2cccc(Oc3ccc(F)cc3)c2)C1,72.4 µM (active),
CCCCC(CC)COC(=O)CCCCC(=O)OCC(CC)CCCC (stereo not given),,inactive
CCC(=C(c1ccc(O)cc1)c1ccc(OCCN(C)C)cc1)c1ccccc1,97.5 µM (active),
CCOC(=O)CC(O)(CC(=O)OCC)C(=O)OCC,,inactive
CC(C)(C)c1cccc(C(C)(C)C)c1O,,inactive
CCCCC(CC)COC(=O)CCCCC(=O)OCc1ccccc1 (stereo not given),,inactive
OCCC(F)(F)C(F)(F)C(F)(F)C(F)(F)C(F)(F)C(F)(F)C(F)(F)C(F)(F)F,,inactive
CC(C)(C)c1ccc(O)c(C(C)(C)C)c1,,inactive
CC(=O)NC1(c2cccc(F)c2)CCN(CC[C@@]2(c3ccc(Cl)c(Cl)c3)CN(c3ccccc3)C(=O)CO2)CC1,,inactive
ClC1=C(Cl)C(Cl)(Cl)C(Cl)=C1Cl,,inactive

Structure (SMILES),AC50,outcome
c1ccc2cc3c(ccc4ccccc43)cc2c1,,inactive
Cc1cc(C)c(O)c(C)c1,,inactive
CCCCOCCO,,inactive
CN1CCN(c2ccccc2/C=C2\SCCN(c3ccc(Cl)c(Cl)c3)C2=O)CC1,93.4 µM (active),
COCC(C)OCC(C)O (stereo not given),,inactive
COc1ccc([N+](=O)[O-])cc1N,,inactive
Nc1cccc2c(N)cccc12,,inactive
NC(=O)N1C(=O)C(C(=O)c2cc(Cl)cs2)c2cc(F)c(Cl)cc21 (stereo not given),,inactive
CCCCCCC(=O)O,,inactive
CCCOC(=O)c1ccc(O)cc1,,inactive
N#C[C@@H]1CC(F)(F)CN1C(=O)CNC1CC2CCC(C1)N2c1ncccn1 (stereo not given in full),,inactive
O=c1c(-c2ccc(O)cc2)coc2cc(O)ccc12,,inactive
CC(C)(C)CC(C)(C)c1ccc(O)c(-n2nc3ccccc3n2)c1,,inactive
CC(C)(C)c1cc(C(C)(C)C)c(O)c(C(C)(C)C)c1,,inactive
Cc1cc(CCN2CCN(c3nsc4ccccc34)CC2)cc2c1NC(=O)CC2(C)C,35.4 µM (active),
CCCCCCCC(=O)O,,inactive
C=C(C)C(=O)OCCC(F)(F)C(F)(F)C(F)(F)C(F)(F)C(F)(F)C(F)(F)F,,inactive
CCCOc1sc(C(=O)N2CCC(c3cc(CN)ccc3F)CC2)c(C)c1Br,,inactive
OCCC(F)(F)C(F)(F)C(F)(F)C(F)(F)C(F)(F)C(F)(F)F,,inactive
CCCCCCCCCCCCCCCS(=O)(=O)Oc1ccccc1,,inactive
